PI5P4K alpha inh = blocks human PI5P4K alpha kinase activity; P48426; PI5P4Kalpha enzyme, ADP-Glo luminescence, 60 min; stronger effect = lower value; max response, %; hit rate 1.2% among 330,000; AID 652105; active = max response of -50% or lower; inconclusive = between -30% and -50%; inactive = -30% or higher; also: value at the top dose of about 77 µM; % is scaled to controls: 0 for no effect and ±100 for the full control effect
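Enzyme plus substrate dispensed, test compounds pinned in, then ATP (5 microM final) added. After 60 min at RT, ADP-Glo reagent 1 for 45 min and reagent 2 for 30 min preceded luminescence imaging.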
G9a inh = blocks human histone lysine methyltransferase G9a. Q96KQ7. Potency, µM (doses to about 102 µM), for the others: at the highest dose activity, negative = inhibition, most hits filed as inhibitors. hit rate 8.8% among 350,000. AID 504332. G9a H3K9 monomethylation, AlphaScreen, 2 h; also: potency is read from the fitted curve at half-maximal effect; % is scaled to controls: 0 for no effect and ±100 for the full control effect; nearly all actives have a fitted effect of over 75% in size
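AlphaScreen detection with an anti-monomethyl H3K9 antibody quantified product after a 2 h room-temperature reaction containing 500 nM biotinylated H3K9 peptide, 20 µM SAM and 20 nM enzyme, which had been preincubated 15 min with compound.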
JMJD2A Tudor inh = blocks the human JMJD2A Tudor domain | AlphaScreen JMJD2A-Tudor / H3K4me3 peptide binding | Potency, µM (doses to about 114 µM), for inactives: top-dose activity change, negative = inhibition, most hits filed as inhibitors | hit rate 4.4% among 390,000 | AID 504339; also: potency is read from the fitted curve at half-maximal effect; % is scaled to controls: 0 for no effect and ±100 for the full control effect; nearly all actives have a fitted effect of over 50% in size
BAZ2B block = BAZ2B (human) inhibition. Potency, µM (top dose mostly 114 µM), for inactives: at the highest dose activity change, negative = inhibition, usual class: inhibitors. AID 504333. hit rate 4.4% among 360,000. AlphaScreen BAZ2B-H3K14Ac peptide displacement; also: potency is read from the fitted curve at half-maximal effect; % is scaled to controls: 0 for no effect and ±100 for the full control effect; nearly all actives have a fitted effect of over 60% in size
Target sequence (Q9UIF8 whole entry, looked up): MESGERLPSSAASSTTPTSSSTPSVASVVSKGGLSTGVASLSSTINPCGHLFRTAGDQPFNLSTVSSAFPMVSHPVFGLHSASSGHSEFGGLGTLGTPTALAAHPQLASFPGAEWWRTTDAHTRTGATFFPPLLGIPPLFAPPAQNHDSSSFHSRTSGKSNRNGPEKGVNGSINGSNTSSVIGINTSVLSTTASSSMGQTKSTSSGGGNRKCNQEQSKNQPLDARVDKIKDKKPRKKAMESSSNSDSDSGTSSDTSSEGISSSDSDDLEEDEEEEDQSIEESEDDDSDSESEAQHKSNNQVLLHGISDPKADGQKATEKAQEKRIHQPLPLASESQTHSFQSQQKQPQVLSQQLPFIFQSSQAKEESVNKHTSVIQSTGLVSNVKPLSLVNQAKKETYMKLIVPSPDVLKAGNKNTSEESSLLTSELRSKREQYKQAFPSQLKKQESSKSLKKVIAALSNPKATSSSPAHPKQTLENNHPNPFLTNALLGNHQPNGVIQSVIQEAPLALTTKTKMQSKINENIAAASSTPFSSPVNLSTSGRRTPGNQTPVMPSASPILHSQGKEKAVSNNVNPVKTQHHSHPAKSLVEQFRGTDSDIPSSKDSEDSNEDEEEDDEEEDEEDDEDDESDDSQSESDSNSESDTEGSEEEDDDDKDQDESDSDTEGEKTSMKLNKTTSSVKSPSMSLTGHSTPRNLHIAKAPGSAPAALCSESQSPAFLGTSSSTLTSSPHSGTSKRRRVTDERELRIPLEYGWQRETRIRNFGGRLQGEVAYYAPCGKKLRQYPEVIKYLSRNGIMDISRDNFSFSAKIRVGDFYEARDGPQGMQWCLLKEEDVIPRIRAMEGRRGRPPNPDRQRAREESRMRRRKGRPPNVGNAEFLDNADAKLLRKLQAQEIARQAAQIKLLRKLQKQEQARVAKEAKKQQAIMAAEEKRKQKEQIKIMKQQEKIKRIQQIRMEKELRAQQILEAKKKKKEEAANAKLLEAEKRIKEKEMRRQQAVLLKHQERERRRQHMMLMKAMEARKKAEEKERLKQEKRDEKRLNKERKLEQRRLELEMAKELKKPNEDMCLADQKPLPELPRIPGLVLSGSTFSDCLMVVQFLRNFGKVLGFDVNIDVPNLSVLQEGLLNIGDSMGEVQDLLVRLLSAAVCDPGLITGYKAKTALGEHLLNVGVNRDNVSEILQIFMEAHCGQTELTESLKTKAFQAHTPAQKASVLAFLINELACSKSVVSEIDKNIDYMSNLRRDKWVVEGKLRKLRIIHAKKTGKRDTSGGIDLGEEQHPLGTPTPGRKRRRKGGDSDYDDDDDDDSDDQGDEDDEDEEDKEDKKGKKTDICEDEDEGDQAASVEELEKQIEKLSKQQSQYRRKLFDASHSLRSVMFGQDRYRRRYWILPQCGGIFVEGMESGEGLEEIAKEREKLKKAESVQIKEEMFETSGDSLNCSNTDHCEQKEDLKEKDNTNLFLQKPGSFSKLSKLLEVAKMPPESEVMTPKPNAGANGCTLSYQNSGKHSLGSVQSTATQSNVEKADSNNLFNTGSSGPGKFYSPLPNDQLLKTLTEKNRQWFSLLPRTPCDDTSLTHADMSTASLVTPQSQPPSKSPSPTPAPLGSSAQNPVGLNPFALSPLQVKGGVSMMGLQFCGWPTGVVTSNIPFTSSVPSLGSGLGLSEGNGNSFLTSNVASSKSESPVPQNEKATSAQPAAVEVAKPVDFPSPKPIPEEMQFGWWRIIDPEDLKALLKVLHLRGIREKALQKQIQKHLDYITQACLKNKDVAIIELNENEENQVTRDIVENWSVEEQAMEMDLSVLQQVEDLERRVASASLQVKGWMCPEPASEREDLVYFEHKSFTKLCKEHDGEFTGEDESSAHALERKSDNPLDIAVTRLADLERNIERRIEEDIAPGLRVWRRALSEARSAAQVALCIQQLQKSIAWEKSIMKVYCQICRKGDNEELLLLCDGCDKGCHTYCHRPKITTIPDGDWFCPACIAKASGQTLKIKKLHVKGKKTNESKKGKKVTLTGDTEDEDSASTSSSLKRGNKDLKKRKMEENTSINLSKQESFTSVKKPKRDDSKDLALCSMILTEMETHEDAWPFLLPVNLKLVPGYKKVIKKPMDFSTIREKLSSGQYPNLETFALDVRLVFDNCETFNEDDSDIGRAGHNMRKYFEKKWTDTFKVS
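Complex of BAZ2B and biotin-H3K14Ac (50 nM apiece) forms over 30 min at RT, then faces library compounds up to 110 uM for another 30 min; AlphaScreen beads added, 20 min dark incubation, luminescence read.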
PLK1 PBD inh = blocks phosphopeptide binding to human PLK1 polo-box domain. P53350. Plk1 PBD binding of FITC phosphopeptide, fluorescence polarization. Potency, µM, inactives show max response, negative = inhibition, usual class: inhibitors. hit rate 2.8% among 360,000. AID 720504; also: potency is read from the fitted curve at half-maximal effect; series mostly up to about 57 µM; % is scaled to controls: 0 for no effect and ±100 for the full control effect; nearly all actives have a fitted effect of over 65% in size
HP1b chromo inh = blocks HP1-beta chromodomain binding to methylated histone tails | P83916 | AlphaScreen HP1-beta / biotin-H3K9me3 peptide binding | Potency, µM (doses to about 114 µM), for inactives: at the highest dose activity change, negative = inhibition, most hits filed as inhibitors | hit rate 0.56% among 390,000; also: potency is read from the fitted curve at half-maximal effect; nearly all actives have a fitted effect of over 70% in size
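AlphaScreen: HP1-beta (50 nM) preformed 30 min with biotin-H3(1-18)K9me3 peptide (50 nM) in PBS pH 7.4, 0.01% Tween-20. Compound added for 30 min at RT, then streptavidin donor/nickel chelate acceptor beads (10 ug/mL) for 30 min.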
* hit, by the source's call; ? = inconclusive; · = not tested or not shown; [ ] = dose if it differs, or a comment. Compounds with a hit are over-represented: about 12% of the library has one in this group of screens. Unless noted, calls follow the shape of the dose curve; as a rule, active = well fitted curve in the direction sought with a large enough effect; inconclusive = small, poorly fitted or top-dose-only effect, or another doubt; inactive = no such curve, though single readings can be large; an effect the other way counts as inactive or inconclusive.

SMILES	PI5P4K alpha inh	G9a inh	JMJD2A Tudor inh	BAZ2B block	PLK1 PBD inh	HP1b chromo inh
Cc1cccc2sc(NC(=O)C3=NN(c4ccccc4)C(=O)CC3)nc12	-7.2	50.1µM*	-7.0%	-2.7%	-7.0%	36.3%
COc1ccc(CNC(=O)C2C3C=CC4(CN(Cc5cccnc5)C(=O)C24)O3)cc1 (stereo not drawn)	-2.8	0.8%	-14.0%	-0.1%	-11.4%	68.2%
O=[N+]([O-])c1ccc(-c2nnc3cccc(Cl)n23)cc1	-5.8	35.5µM*	56.2µM*	?	-18.3%	21.9%
O=C(Nc1cccc(C(F)(F)F)c1)c1cnn(-c2cccc(F)c2)c1C1CCNCC1	·	-14.1%[59 µM]	-22.0%	3.8%[57.1 µM]	·	6.3%
Cc1ccc(-n2nc3c(c2NC(=O)c2c(-c4ccccc4Cl)noc2C)CSC3)cc1	·	44.7µM*	-24.4%	0.2%	-9.8%	17.6%
COc1cc(O)c(C(C)=O)c(CC(=O)O)c1	-13.2	?	31.6µM*	39.8µM*	?	?
COc1cccc(/C=N/Nc2ncnc3scc(-c4ccccc4)c23)c1OC	·	50.1µM*	?	-27.0%	-0.5%	27.2%
O=C(CSc1nnc(COc2ccccc2)o1)Nc1nccs1	-13.3	12.7%	-33.8%	79.4µM*	-9.8%	64.2%
O=C(Nc1ccccc1)C1CC2CCC1C2 (stereo not drawn)	1.3	·	-8.3%	23.7%	-1.1%	26.4%
CCCCc1ccc(Nc2nc(N3CCOCC3)nc(N3CCOCC3)n2)cc1	25.1	50.1µM*	-13.5%	-38.8%[57.1 µM]	1.6%	38.4%
O=C1c2ccccc2C(=O)N1C1C=CC=CC=C1	-1.5	·	·	·	29.9µM*	·
O=C(O)C(SC(C(=O)O)c1ccccc1)c1ccccc1 (stereo not drawn)	-9.5	·	56.2µM*	·	-24.6%	10.5%
CCc1ccc(NC(=O)C(C)OC(=O)C2CCN(c3ccc(C(F)(F)F)cn3)CC2)cc1 (stereo not drawn)	1.6	7.2%	4.8%	2.7%	-3.0%	24.0%
Cc1cc(NC(=O)C(C)Sc2nnc(NCc3ccco3)s2)no1 (stereo not drawn)	-13.5	?	-25.2%	-11.6%	-5.7%	28.9%
CCOc1ccc(CNc2ccc(CNc3ncn[nH]3)cc2)cc1	2.7	-18.8%	-33.9%	?	3.2%	21.3%
C(=N\Nc1nc2ccccc2[nH]1)/c1ccccn1	-7.1	60.0%[59 µM]	?	25.1µM*	-2.0%	26.8%
CCCOc1cccc(CN2CCCCC2c2cccnc2)c1 (stereo not drawn)	·	44.7µM*	?	?	-0.6%	35.9%
CCOc1nc(NCCO)nc(NCCC2=CCCCC2)n1	8.4	13.3%[59 µM]	-8.4%[11.4 µM]	-2.9%	-18.9%	-1.4%
CC1(C)Cc2c(C#N)c(NCCO)nc(-c3ccco3)c2CO1	-11.4	39.8µM*	13.2%	-1.8%	0.7%	52.7%
COc1cc2c(cc1OC)CN(Cc1cc(OC)c3c(c1)OCO3)CC2	0.1	?	8.91µM*	50.1µM*	-7.4%	-9.3%
COc1ccccc1CNC(=O)C(=O)NCC(c1ccc2c(c1)OCO2)N1CCOCC1 (stereo not drawn)	·	6.8%[59 µM]	2.3%	5.2%	·	25.2%[57 µM]
Cc1noc(Cn2c(=O)c3ccccc3n(CC(=O)Nc3ccc(F)cc3F)c2=O)n1	·	-7.8%[59 µM]	1.7%	-12.1%	·	35.2%
CC1(CCc2ccccc2)NC(=S)N(c2ccccc2)N1 (stereo not drawn)	-10.4	10µM*	?	50.1µM*	1.0%	28.2%
Cc1cnc(NC(=O)CN2C(=O)C3CC=CCC3C2=O)s1 (stereo not drawn)	-1.6	5.7%[59 µM]	56.2µM*	·	-7.5%	5.4%
CCOc1ccccc1N1CCN(CC(=O)Nc2nc(C)c(C(=O)N(C)C)s2)CC1	-3.4	·	14.1µM*	-6.2%	-15.8%	1.0%
SMILES	PI5P4K alpha inh	G9a inh	JMJD2A Tudor inh	BAZ2B block	PLK1 PBD inh	HP1b chromo inh
Cn1ncc([N+](=O)[O-])c1C(=O)Nc1ccc(-c2nc3ccccc3[nH]2)cc1	·	?	-18.4%	-6.6%	-0.1%	12.2%
CC(C)N(C(=O)[C@H]1C[C@H](CC(=O)NCCCn2ccnc2)C(=O)N2CCc3c([nH]c4ccc(Cl)cc34)[C@]12C)C(C)C	8.1	·	-28.8%	·	3.4%	13.6%
CCOC(=O)c1[nH]c(C)c(CCC(=O)Nc2c(C)cc(C)cc2C)c1C	·	8.2%[59 µM]	-11.0%	2.2%	·	5.3%[57 µM]
COc1ccc(C)cc1NC(=O)c1ccc2c(c1)nnn2C1CCCC1	·	7.3%[59 µM]	-4.9%	-7.5%	·	36.6%
S=C(NCCCn1ccnc1)Nc1ccc(Cl)cc1Cl	1.4	-45.1%	-11.7%	50.1µM*	-16.9%	23.3%
O=C(C1CC1)N(Cc1nc2ccccc2c(=O)[nH]1)Cc1cccs1	?	9.1%	-20.6%[11.4 µM]	-13.2%	15µM*	-7.2%
C=CCN(C(=O)Cc1cccs1)c1nc(-c2ccc(S(C)(=O)=O)cc2)cs1	-62.7*	70.8µM*	-30.1%	-17.2%	-1.8%	-4.3%
NC(=S)N/N=C/c1ccc(-c2ccc(SC(F)F)cc2)o1	-10.9	·	-24.8%	-8.2%	-5.0%	14.1%
CN(C)/C=C/C(=O)/C=C/c1cn(-c2ncc(C(F)(F)F)cc2Cl)c2ccccc12	?	10µM*	-26.1%	-11.0%	8.5%	-6.4%
CCc1ccc(NC(=O)CSc2cn(CC(=O)N3CCOCC3)c3ccccc23)cc1	·	-9.0%[59 µM]	-5.9%	-10.9%	·	23.7%
COc1ccc(NC(=O)CN(C)C(=O)c2ccc(-c3ccccc3Cl)o2)cc1	-9.1	39.8µM*	-18.0%	-30.4%	-3.2%	14.8%
c1ccc(-c2csc(Nc3ccccn3)n2)cc1	-4.8	-7.4%	-29.5%	-35.8%	-23.9%	13.0%
CC(C)COc1ccc(C(=O)Nc2ccc(S(=O)(=O)Nc3ncccn3)cc2)cc1	·	-3.4%[59 µM]	-15.0%	0.1%	·	25.4%
CCCN(CCC)S(=O)(=O)c1cc(Br)cc2c1N(C(=O)CC)CC2	4.8	50.1µM*	11.8%[57.1 µM]	13.2%	-13.5%	59.5%
COCCN(C(=S)Nc1c(C)cc(C)cc1C)C(C)c1cccnc1 (stereo not drawn)	-18.2	7.08µM*	-1.1%[57.1 µM]	6.8%	5.97µM*	?
CCOC(=O)N1CCC(NC(=O)CS(=O)(=O)Cc2nc(-c3ccccc3C)oc2C)CC1	1.0	?	-22.2%	5.2%	-2.3%	21.4%
O=C(NN=Cc1cc(Br)c(O)c(Br)c1)c1ccccc1NS(=O)(=O)c1cccs1	-67.0*	·	-14.6%	·	?	12.5%
CN(C)C(CNC(=O)CSc1nc2sc3c(c2c(=O)n1C)CCCC3)c1ccccc1 (stereo not drawn)	7.4	?	-22.6%	6.1%	-23.0%	21.1%
CCc1noc(C)c1C(=O)N(C)CC(=O)Nc1ccc(Br)cc1C	4.0	9.0%[0.501 µM]	-12.3%	-2.6%	-9.7%	12.3%
O=C(O)C(c1ccccc1)C1(O)CCCC1 (stereo not drawn)	5.6	-42.2%	-7.4%	0.3%	-6.3%	29.9%
Cc1cccc(C)c1NC(=O)C1(C)CN(S(C)(=O)=O)CC(=O)N1CCCn1ccnc1 (stereo not drawn)	0.2	·	·	·	0.9%	·

From PubChem
